Screens deposited in PubChem by National Center for Advancing Translational Sciences (NCATS).
The list is not random: actives were taken first. Their share in the collection is about 19%.
DT40 TDP1 no CPT: qHTS for Inhibitors of human tyrosyl-DNA phosphodiesterase 1 (TDP1): qHTS in cells in absence of CPT; Potency, µM (doses to about 46.2 µM), without a hit: top-dose activity change, negative = growth inhibition, actives largely listed as inhibitors; DT40 Tdp1-/- hTDP1 cells, no CPT, ATP luminescence, 48 h; 420,000 compounds, 15% hits; AID 686978, 2013; further: potency means the concentration at half of the fitted maximal effect; on the % scale 0 is the no-effect control and ±100 the full control effect; nearly all actives have a fitted effect of over 55% in size
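Growth kinetics read by CellTiter-Glo luminescence after ≥48 hr at 37 °C. Cells: DT40 Tdp1-/- stably carrying human TDP1, 400 per well, compound exposure in the absence of CPT (DMSO vehicle).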
IL-1B inflam inh: qHTS for Inhibitors of Inflammasome Signaling: IL-1-beta AlphaLISA Primary Screen; THP-1 LPS/ATP IL-1B secretion, AlphaLISA, 16 h; active compounds read low; activity change, % at 57.5 µM; 360,000 compounds, 4.7% hits; AID 743279, 2014; in the data active means activity change below about -50%; inconclusive means mostly about -30% to -49%; further: on the % scale 0 is the no-effect control and ±100 the full control effect
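THP-1 cells pretreated 1 hr with compounds (up to 57.5 uM final), then stimulated with LPS (250 ng/mL final) plus ATP (1.25 mM final); secreted IL-1B measured by AlphaLISA after 16 hr, decreased signal indicating inhibition.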
MCF10A rerep: A quantitative high throughput screen for small molecules that induce DNA re-replication in MCF 10a normal breast cells; MCF 10A DNA re-replication, Hoechst nuclear intensity, 48 h; Potency, µM (top dose mostly 46.1 µM), without a hit: at the highest dose activity, positive = re-replication, most hits filed as activators; 350,000 compounds, 2.9% hits; further: potency means the concentration at half of the fitted maximal effect; % of control where 0% means no effect; nearly all actives have a fitted effect of over 50% in size
SW480 rerep: A quantitative high throughput screen for small molecules that induce DNA re-replication in SW480 colon adenocarcinoma cells; SW480 DNA re-replication, Hoechst DNA content imaging, 48 h; Potency, µM (doses to about 46.1 µM), for inactives: top-dose re-replication activation, hits mostly activators; 340,000 compounds, 1.8% hits; further: potency means the concentration at half of the fitted maximal effect; % of control where 0% means no effect; nearly all actives have a fitted effect of over 55% in size
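SW480 cells exposed to compounds for 48 hr at 37 C, 5% CO2, then Hoechst-stained 40 min. Nuclear DNA content imaged by fluorescence scanning (405 nm excitation, 500-530 nm emission); re-replication scored as increased high-intensity nuclei.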
DT40 TDP1 CPT: qHTS for Inhibitors of human tyrosyl-DNA phosphodiesterase 1 (TDP1): qHTS in cells in presence of CPT. Potency, µM (highest dose often 46.2 µM), inactives show top-dose activity change, negative = growth inhibition, hits mostly inhibitors. 420,000 compounds, 12% hits. chicken DT40 Tdp1-/-;hTDP1 cells + 20 nM CPT, ATP luminescence, 48 h. AID 686979, 2013; further: potency means the concentration at half of the fitted maximal effect; on the % scale 0 is the no-effect control and ±100 the full control effect; nearly all actives have a fitted effect of over 55% in size
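Cell growth measured by CellTiter-Glo luminescence after a minimum 48 h, 37 C compound exposure with 20 nM CPT in Tdp1-knockout DT40 cells stably expressing hTDP1, seeded 400/well; qHTS titration format.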
Chronic BCR inh: qHTS Assay to Find Inhibitors of Chronic Active B-Cell Receptor Signaling; Potency, µM (highest dose often 46.1 µM), for the others: top-dose activity change, negative = inhibition, usual class: inhibitors; ABC-DLBCL IkBa-CBG/CBR reporter, luminescence ratio, 4 h; AID 493014, 2011; 340,000 compounds, 0.05% hits; active means well fitted inhibition curve with a large enough effect in the signal ratio, with a control signal flat, not every such curve was filed as active; inconclusive means small, poorly fitted or top-dose-only effect, or effect the other way, or a change in a side signal; the % refers to the signal ratio;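 further: potency means the concentration at half of the fitted maximal effect; plate controls were basal doxycycline-induced cells for no effect and cells given 10 µM MG132 for full effect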
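Concentration-response series (up to 46 uM) were applied to TMD8 dual-reporter cells for 4 h at 37C with doxycycline. Green/red ratio, after filter-overlap correction, defined %Activity; red signal alone was normalised to basal cells and zero luminescence.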
Numbers without * were called inactive; ? = inconclusive; / = not tested or not shown; [ ] = another dose, or the depositor's remark. Unless noted, the call rests on the fitted dose curve; in most records, active means well fitted curve in the direction sought with a large enough effect; inconclusive means small, poorly fitted or top-dose-only effect, or another doubt; inactive means no such curve, though single readings can be large; an effect the other way counts as inactive or inconclusive.

SMILES | DT40 TDP1 no CPT | IL-1B inflam inh | MCF10A rerep | SW480 rerep | DT40 TDP1 CPT | Chronic BCR inh
O=C(CNc1ccc(F)cc1)N/N=C/c1c(O)ccc2ccccc12 | 9.2µM* | 177.0 | 10.4% | ? | 10.3µM* | -8.6%
COC(=O)c1sc(NC(=O)C2CCCO2)c(C(=O)OC)c1C (centres undefined) | -17.3% | 2.4 | 1.6% | -3.8% | -2.7% | 4.4%
Cc1ccc(NC(=O)c2ccc(OC(=O)COc3ccc(Cl)cc3C)cc2)cc1 | 10.9% | -7.2 | 1.9% | -2.4% | 2.7% | ?
Cc1nc2c(ccc3nc(NC(=O)C(c4ccccc4)c4ccccc4)sc32)s1 | 7.31µM* | 1.3 | 16.4µM* | 9.1% | 7.31µM* | -2.9%
Cc1cccc(C)c1NC(=S)NCc1ccncc1 | 2.7% | / | -31.3% | -5.8% | 18.4% | 0.0%
Cc1cc(C)c(Cn2c3ccccc3c3cnn(CC(=O)N4CCCCCC4)c(=O)c32)c(C)c1 | 23.1µM* | / | / | / | 23.1µM* | /
COc1cc(NC(=O)C(CC(C)C)N2Cc3ccccc3C2=O)cc(OC)c1 (centres undefined) | ? | / | / | / | -15.3% | /
Cn1nc(CC(=O)NCc2ccc(C(F)(F)F)cc2)c2ccccc2c1=O | 10.3µM* | 0.0 | ? | -6.2% | 29.1µM* | ?
COc1ccccc1CNS(=O)(=O)CCNCc1ccco1 | 0.0% | -4.8 | ? | -1.7% | 5.2% | /
O=S(=O)(Nc1ccc2ccccc2n1)c1ccccc1 | 0.3% | 8.0 | -0.2% | 17.8% | ? | -2.3%
CC(=O)N1CCC2(CC1)CC(=O)c1cc(Cl)ccc1O2 | -16.0% | 16.3 | 1.4% | 2.31µM* | -15.1% | /
CC(=O)OCCc1c2ccccc2c(CCCN(C)C)c2ccccc12 | ? | -3.7 | 18.4µM* | ? | ? | /
CCN1CCN(c2ccc(S(=O)(=O)N3CCCCC3)cc2NC(=O)Cc2ccc(OC)cc2)CC1 | ? | -79.8* | ? | 0.4% | -29.9% | -0.6%
COc1cc(Nc2c3ccccc3nc3ccccc23)cc(OC)c1OC | 5.17µM* | -95.4* | ? | 23.1µM* | 7.31µM* | ?
CCN(CC)c1ccc(NS(=O)(=O)c2ccc3c(c2)oc(=O)n3C)c(C)c1 | ? | -26.3 | -4.8% | -12.9% | 25.9µM* | -12.7%
O=C(Nc1ccc(C(F)(F)F)cc1)c1ccccc1-n1cnnn1 | 8.0% | -16.6 | ? | -5.8% | -25.4% | 1.4%
COc1ccc2cc(CCNS(=O)(=O)c3ccc(C)cc3)c(=O)[nH]c2c1 | 9.2µM* | / | / | / | -22.4% | /
CC1CC(C)CN(CCOc2ccc(Cl)cc2Cl)C1 (centres undefined) | ? | -67.9* | 17.3% | -2.9% | ? | -3.6%
Cc1cc(N2CCCC2=O)ccc1S(=O)(=O)NC1CCCCC1 | 20.6µM* | 30.2 | -9.5% | 0.9% | ? | 0.4%
CC1(C(=O)NS(=O)(=O)c2ccc(C#N)cc2)CCN1C(=O)C1(c2ccc(Cl)cc2)CC1 (centres undefined) | -7.4% | 0.0 | / | / | -25.2% | /
CCOc1ccc(S(=O)(=O)N2CCCCC2)cc1NC(=O)Cc1ccc(OC)cc1 | ? | -1.4 | / | / | ? | /
CCOc1ccc2ccccc2c1/C=N/NC(=O)CNC(=O)Cc1ccccc1 | 0.8% | -17.2 | ? | 5.2% | 18.4µM* | 0.3%
COc1ccc(Cc2nnc(NC(=O)Nc3ccccc3F)s2)cc1OC | ? | 67.3 | 23.4% | ? | ? | ?
COc1ccc(Cn2cc(CN3CC(N4CCN(Cc5ccccc5F)CC4)CS3(=O)=O)nn2)cc1 (centres undefined) | 20.6µM* | 7.9 | / | / | ? | /
Cc1nc2scc(C)n2c(=O)c1S(=O)(=O)N1CCN(c2cccc(C(F)(F)F)c2)CC1 | ? | 18.1 | 11.5% | -0.3% | -19.8% | ?
SMILES | DT40 TDP1 no CPT | IL-1B inflam inh | MCF10A rerep | SW480 rerep | DT40 TDP1 CPT | Chronic BCR inh
CC1=C(C(=O)Nc2cc(C(=O)N(C)Cc3ccccc3)ccc2C)SCCO1 | -1.8% | -54.8* | 1.8% | -38.4% | -25.1% | -27.4%
Cc1cc2ccccc2n1CCNC(=O)C1CCCCC1 | ? | -28.6 | 6.7% | 3.3% | ? | 11.1%
CCCCCCSc1cc(-c2nc3ccc(Cl)cn3c2NCCCC)ccc1OC | ? | 0.0 | 1.9% | -17.4%[9.22 µM] | ? | 4.7%
COC(=O)C1OCOC2C(C(=O)OC)OCOC12 (centres undefined) | -7.3% | 14.0 | -0.1% | -5.8% | 0.5% | /
O=C(CNC(=O)OCc1ccccc1)NCC(=O)Oc1ccc([N+](=O)[O-])cc1 | ? | -0.5 | -4.4% | 0.0% | -1.0% | /
Cc1ccc(C(=O)NNC(=O)COc2ccc(Cl)cc2C)o1 | ? | -54.2* | -2.0% | 2.3% | ? | -0.5%
O=[N+]([O-])c1ccc(NCCNS(=O)(=O)c2ccccc2)c(C(F)(F)F)c1 | 18.4µM* | -1.2 | 3.4% | -3.3% | 25.9µM* | 8.7%
O=C(c1cn(Cc2ccccc2)nc1-c1ccccc1)N1CCN(c2ccccn2)CC1 | 5.8µM* | 6.8 | 5.0% | ? | 5.8µM* | 4.6%
COc1ccc(-c2oc(=O)c3cc(OC)c(OC)cc3c2/C=C/c2cccc([N+](=O)[O-])c2)cc1 | 9.2µM* | 57.8 | 20.5% | -56.2% | 8.2µM* | 1.7%
CN1C(=O)C2(OCC(C)([N+](=O)[O-])CO2)c2ccccc21 (centres undefined) | -10.6% | 45.2 | 2.5% | 2.4% | -2.5% | 2.1%
CC(Sc1nnc(C2CC2)n1C1CC1)C(=O)Nc1ccccc1C#N (centres undefined) | -0.8% | 14.1 | -0.8% | -0.9% | 3.5% | 10.8%
COc1ccc(NC(=O)c2c3c(nc4ccccc24)CCC3)cc1 | -6.5% | -4.4 | 0.3% | 2.5% | -5.9% | -3.2%
Cc1ccc(-n2ncc(C(=O)N3CCN(C(=O)c4ccco4)CC3)c2C2CCN(C(=O)OC(C)(C)C)CC2)cc1 | -10.1% | / | / | / | -3.5% | /
CCN1/C(=C/c2sc(-c3ccccc3C)c[n+]2C)Sc2ccccc21 | 0.206µM* | -99.0* | 20.6µM* | ? | 0.259µM* | ?
Cc1ccc(NC(=O)CSc2nc3ccccc3c3nc(CCn4c(C)nc5ccccc54)nn23)cc1F | 9.2µM* | / | / | / | 8.2µM* | ?
